# Values joined by “and” are separate entries in the source; they are usually repeats but may differ in a detail not shown here. Identical values can stand only once. Compounds without any hit were thinned out: in the full panel of roughly 83,000, 20% have a hit.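 Negative percent growth values reflect cell death: -40 means 40% of the cells present at the start died, and -100 means all died.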 A number with no mark means an inactive call. Active and inactive are the calls of the source. The calls were made as follows: active = growth percent below 10; inactive = the rest.
# System: MDA-MB-468 breast
# Test: NCI-60 one-dose screen, 48 h (100 = growth as untreated, 0 = no growth, -100 = all killed)
# Conditions: 10 µM unless noted
row,Structure (SMILES),growth
1,C/C(=C\C(=O)O[C@H]1[C@@H]2[C@H](C)CC[C@H]2[C@]2(C)O[C@@]1(C1CCCCC1)C[C@H]2OC(=O)CO)c1ccccc1,28%
2,O=C(O)C1(Br)CC12c1ccccc1-c1ccccc12 (stereo unspecified),98.7%
3,CN1[C@@H](CC(=O)c2ccccc2)CCC[C@H]1CC(=O)c1ccccc1,101%
4,Cc1cc(N(CCCl)CCCl)ccc1/C=N\NC(=O)c1ccncc1,-45.6% (active)
5,O=C(O)C(O)C(O)C1[O][Sb]([c]2ccc([N+](=O)[O-])cc2)[O]C1CO (stereo unspecified),98.2%
6,O=C(O)c1ccc([S-])cc1.[Au+].c1ccc(CN2[CH-]N(Cc3ccccc3)C(c3ccccc3)=C2c2ccccc2)cc1,-63.2% (active)
7,NC(=O)Oc1cc(OC(N)=O)cc(N(CCCl)CCCl)c1,29.9%
8,CCCCCCCCCCCCCCCCCC1OC[C@H](COC(=O)O[C@@H](C(=O)O[C@H]2C[C@@]3(O)[C@@H](OC(=O)c4ccccc4)[C@@H]4[C@]5(OC(C)=O)CO[C@@H]5C[C@H](O)[C@@]4(C)C(=O)[C@H](OC(C)=O)C(=C2C)C3(C)C)[C@@H](NC(=O)c2ccccc2)c2ccccc2)O1 (stereo partly specified),0.893% (active)
9,CN(C)CC1(N)C(=O)NC(=O)NC1=O,94.6%
10,O=C(CCCCCCC(=O)Nc1ccc(N(CCCl)CCCl)cc1)NO,-64.2% (active)
11,O=C(O)c1cc([N+](=O)[O-])cc([N+](=O)[O-])c1,103%
12,Cc1c(NS(=O)(=O)c2ccccc2)ccc([N+](=O)[O-])c1Cl,34.5%
13,CNC(=O)Oc1cc(C(C)C)ccc1Sc1ccc(C(C)C)cc1OC(=O)NC,56.5%
14,CCCCCCCCCCCCCCCCCCn1cc[n+](C)c1,-42.3% (active) and -20.4% (active)
15,COc1cc(/C=C/[N+](=O)[O-])cc(Br)c1OC,-34.7% (active)
16,O=C(O)C(Cl)(Cl)C(F)(F)F,106%
17,O=C(O)c1ccccc1N(CCO)CCCl,95.1%
18,C=CCN1C(=O)C(CC)(CCC(C)C)C(=O)NC1=S (stereo unspecified),102%
19,CCOC(=O)P(=O)(OCC)OCC,110%
20,CC(=O)O[C@H]1CCC2(C)C(=CCC3C2CCC2(C)/C(=N/OC(=O)c4ccc(N(CCCl)CCCl)cc4)CCC32)C1 (stereo partly specified),79.9%
21,CC1CCCC(C[N+](C)(C)C)C1=O (stereo unspecified),97.3%
22,Cc1cc2c(cc1-c1ccnc(/C=C/C(=O)O)c1)C(C)(C)CCC2(C)C,97.1%
23,O=[N+]([O-])c1cc(Cl)c(Cl)c([N+](=O)[O-])c1Cl,9.01% (active)
24,Oc1c(CCl)cc(Cl)cc1CCl,113%
25,COC(=O)[C@@]1(O)C[C@H]2O[C@]1(C)n1c3ccccc3c3c4c(c5c6ccccc6n2c5c31)C(=O)NC4,-72.4% (active)
26,CC1(C)N=C(N)N=C(N)N1c1ccc(CCC(=O)Nc2cccc(S(=O)(=O)F)c2)cc1,28%
